HepG2 viability = kills HepG2 cells in TGF-b inhibitor counter-screen; Potency, µM (doses to about 46.1 µM), without a hit: at the top dose activity change, negative = cytotoxicity, usual class: cytotoxic; HepG2 CAGA-GFP viability, ATP luminescence, 18 h; 0.76% of 410,000 active; AID 588856
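HepG2 CAGA-GFP cells (1000/well, DMEM with 1% FBS) received compound, then TGF-beta at 500 pg/mL final, and were incubated 18 hours at 37 degrees C. Viability was read by CellTiter-Glo luminescence. Media-only wells were set as complete cell-killing and DMSO as no toxicity.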
S2 tox = cell viability loss in ATXN counter-screen; 0.49% of 400,000 active; S2 cells (HEK-293 line with an ATXN2-luciferase reporter) viability, CellTiter-Fluor protease fluorescence, 24 h; Potency, µM (titrated, usually from 56.7 µM), most hits filed as cytotoxic; further: nearly all actives have a fitted effect of over 40% in size
HT1080 IDH1KD tx = kills HT-1080 cells with IDH1 knockdown | AID 686971 | HT-1080 IDH1 knockdown viability, ATP luminescence, 48 h | Potency, µM (doses to about 46.1 µM), for inactives: top-dose activity, negative = toxicity, usual class: cytotoxic | 2% of 360,000 active;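 further: 0% = DMSO wells and -100% = cell-free medium wells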
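Viability of IDH1-knockdown HT-1080 fibrosarcoma cells was assessed by CellTiter-Glo after 48 h at 37 °C with titrated compound; concentration-effect curves were classified by fit quality and response size.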
ATXN2 expr inh = ATXN2 expression inhibition; Potency, µM (series often up to 57 µM), for the others: top-dose activity change, negative = inhibition, hits mostly inhibitors; 0.72% of 360,000 active; AID 1745845; HEK-293 ATXN2-luciferase reporter, luminescence, 24 h; further: on the % scale 0 is the no-effect control and ±100 the full control effect; nearly all actives have a fitted effect of over 55% in size
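ATXN2-luciferase reporter cells (luciferase flanked by upstream and downstream ATXN2 gene portions) were treated 24 h at 37 °C with compounds at up to 57 uM. SteadyGlo luminescence gave expression; GF-AFC fluorescence gave viability.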
HT1080-NT tox = kills 2HG-producing HT-1080-NT fibrosarcoma cells. 1.6% of 360,000 active. HT-1080-NT fibrosarcoma viability, CellTiter-Glo ATP luminescence, 48 h. Potency, µM (series often up to 46.1 µM), without a hit: at the highest dose activity, negative = less viability, actives largely listed as cytotoxic. AID 686970;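 further: NT is the 2HG producing partner of a matched IDH1 knockdown line; 0% = DMSO-treated cells and -100% = media-only wells without cells; nearly all actives have a fitted effect of over 55% in size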
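HT-1080-NT fibrosarcoma cells (2HG-overproducing), 750 cells/well in RPMI with 5% FBS, dosed after 2 h and incubated 48 h at 37C. CellTiter-Glo luminescence normalized to DMSO and no-cell wells; concentration-response curves fitted and classed.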
TGFb SMAD3 inh = inhibitors of TGF-b signaling; HepG2 CAGA-GFP TGF-b/SMAD3 reporter, GFP fluorescence, 18 h; TGF-beta stimulated, 500 pg/mL final; Potency, µM (top dose mostly 46.1 µM), without a hit: at the top dose activity, negative = inhibition, most hits filed as inhibitors; 1.2% of 410,000 active; AID 588855; further: on the % scale 0 is the no-effect control and ±100 the full control effect; nearly all actives have a fitted effect of over 65% in size
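Using HEPG2 CAGA-GFP reporter cells at 1000 cells/well, we pinned test compounds, stimulated with recombinant TGF-beta (500 pg/mL final) and measured total well GFP after 18 h.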
Starred values were filed as active, the others as inactive; i = inactive; ? = inconclusive; . = no result shown; [ ] = another dose, or the depositor's remark. Only some compounds are listed: those with a hit (about 3.8% of all), similar ones and a draw of the others. The call rests on the fitted dose curve; in most records, active means well fitted curve in the direction sought with a large enough effect; inconclusive means small, poorly fitted or top-dose-only effect, or another doubt; inactive means no such curve, though single readings can be large; an effect the other way counts as inactive or inconclusive. Potency means the concentration at half of the fitted maximal effect.

SMILES	HepG2 viability	S2 tox	HT1080 IDH1KD tx	ATXN2 expr inh	HT1080-NT tox	TGFb SMAD3 inh
CN(C)c1ccc(N=Nc2ccc(S(N)(=O)=O)cc2)cc1	-2%	i	-2%	42%	-6%	4%
CCCCCCCCCCC[N+](C)(C)CC/C=C1/c2ccccc2Sc2ccc(Cl)cc21	20µM*	11µM*	?	.	?	?
CC(C)c1cc(C(=O)OCC(=O)NC(=O)NCc2ccco2)c(O)c(C(C)C)c1	-89%	?	26µM*	?	23µM*	?
COc1ccccc1C(=O)Nc1nnc(CCc2ccccc2)s1	-3%	i	6.5µM*	-7%	7.3µM*	-9%
COc1ccc(Nc2nc3ccccc3n2C)cc1	-1%	i	-24%	54%	5%	-4%
Cc1nn2c3c(cnc2c1-c1ccc(F)cc1)C(=O)CC(c1ccccc1)C3 (stereo not drawn)	-8%	i	.	0%	.	-10%
COc1cc(C(=O)OCCc2cc3ccccc3c(=O)o2)cc(OC)c1OC	-13%	?	7.3µM*	?	8.2µM*	3%
CNC(=S)NN=C(C)CCCC(C)=NNC(=S)NC	-49%	?	20%	11µM*	11%	4.5µM*
O=C(COc1ccccc1F)Nc1ccccc1OCc1cc(=O)n2ccccc2n1	4%	.	.	.	.	4%
C[C@@H]1CN([C@@H](C)CO)S(=O)(=O)c2ccc(C#CC3CCCCC3)cc2O[C@@H]1CN(C)Cc1cccnc1	-104%	?	?	28µM*	?	?
N#C/C(=C\c1ccc(N2CCOCC2)o1)c1nc2ccccc2[nH]1	-11%	i	?	-19%	?	259%
CC(C)COCc1ccc(O)c2ncccc12	-49%	i	10µM*	?	21µM*	10µM*
Cn1c(NCc2ccccc2)nc2cc(-c3ccccc3)sc2c1=O	-9%	i	2%	15%	9%	-5%
COc1cccc(-c2sc3ccc(OC)cc3c2C#CC2(O)CCCCC2)c1	-41%	i	?	1%	?	?
O=C(O)c1ccc(-n2ncc(Cl)c(Cl)c2=O)cc1	-2%	?	18µM*	.	5.8µM*	-3%
CS(=O)(=O)c1ccc(-c2cccc3c2OC(CNC(=O)c2cc(C4CC4)[nH]n2)C3)cc1 (stereo not drawn)	.	i	.	.	.	.
N#C/C(=N\Nc1ccc(S(=O)(=O)N2CCOCC2)cc1)C(N)=S	-10%	?	-15%	16%	-21%	-22%
CC(C)(C)n1ncc2c(=O)n(Cc3cccc(Cl)c3Cl)cnc21	-6%	.	.	.	.	5%
COc1cc(C(=O)/C=C/c2cccnc2)c([N+](=O)[O-])cc1OC	-93%	14µM*	?	13µM*	?	?
CN(C)S(=O)(=O)c1ccc(-c2csc(N/N=C/c3ccc(O)cc3)n2)cc1	13µM*	.	4.1µM*	?	9.2µM*	?
COc1cc2nc(N3CCOCC3)nc(NC3CCN(C)CC3)c2cc1OC	.	.	-16%	.	2%	.
COc1cc(CCC(=O)Nc2ccc(Cl)c(C(F)(F)F)c2)cc(OC)c1OC	-31%	i	2%	-1%	5%	?
COc1cc(CNCCc2ccccc2)cc(Cl)c1OCc1ccccc1	-149%	?	?	?	13µM*	?
C[C@H](CO)N1C[C@H](C)[C@@H](CN(C)CC2CCCCC2)Oc2c(NC(=O)Cc3ccccc3)cccc2C1=O	16µM*	32µM*	-19%	?	-12%	16µM*
Cc1nnc(N/N=C/c2ccc(-c3ccc(Br)cc3)o2)n1N	-104%	.	?	-33%	?	?
SMILES	HepG2 viability	S2 tox	HT1080 IDH1KD tx	ATXN2 expr inh	HT1080-NT tox	TGFb SMAD3 inh
O=S(=O)(c1cccc(NC(=S)N2CCN(c3cccc(Cl)c3)CC2)c1)C(F)F	5%	i	23µM*	-15%[11.3 µM]	21µM*	0%
Cc1onc(-c2ccccc2Cl)c1C(=O)Oc1ccc(Br)cc1	-42%	i	.	0%	.	?
CC(C)OCCCn1c(SCC(=O)Nc2ccccc2C(F)(F)F)nc2nccnc2c1=O	2.5µM*	i	8%	6%	20%	13%
O=Cc1c(Cl)nc2ccccn2c1=O	0.56µM*	i	?	18%	?	?
Cc1ccc(NC(=O)c2nc[nH]c2C(=O)N2CCN(C(=O)OC(C)(C)C)CC2)cc1	-2%	i	9%	-5%	14%	5%
O=C1C=CC(O)(c2cc(=O)c3c(O)cc(O)cc3o2)C=C1	16µM*	13µM*	7.3µM*	7.9µM*	7.3µM*	4µM*
O=Nc1nc2ncccn2c1-c1ccccc1	12%	i	12µM*	-5%	-1%	-7%
Cn1c(C(=O)NCCc2ccccc2)cc2sc(Cl)cc21	-30%	i	.	29%	.	2%
COc1cc2c(cc1OC)CN(CCC(=O)c1ccc(Br)cc1)CC2	-27%	i	23µM*	.	26µM*	?
CN(Cc1ccccc1)c1ccc(/C=C/c2sc3ccccc3[n+]2C)cc1	-34%	.	.	.	.	3.2µM*
C[C@H]1[C@H](C)CC[C@]2(C(=O)O)CC[C@]3(C)C(=CC[C@@H]4[C@@]5(C)C[C@@H](O)[C@H](O)C(C)(C)[C@@H]5CC[C@]43C)[C@H]12	-49%	?	-1%	0%	0%	?
CC(C)CNC(=O)c1coc(=O)c(Br)c1	-89%	.	11µM*	.	?	14µM*
O=C1Cc2ccccc2C1=C1C=c2ccccc2=C1	0%	.	.	.	.	-1%
CC(C)COc1ccc(CNC(=S)Nc2ccccc2)cc1Cl	13µM*	i	?	-29%	-22%	11µM*
O=C(CN1Cc2ccccc2OC(c2ccsc2)C1)NCC1OCCc2ccccc21 (stereo not drawn)	.	i	.	.	.	.
COc1cc2nc(N3CCCCC3)nc(NC3CC3)c2cc1OC	.	.	-16%	.	-21%	.
COc1cc(OC)cc(C(=O)N/N=C/c2ccc(OC)c(COc3ccc(F)cc3)c2)c1	-1%	?	5.2µM*	-16%	?	?
O=C(CN1C2=NCCN2c2ccccc21)C12CC3CC(CC(C3)C1)C2	-7%	?	-1%[9.24 µM]	-16%	21µM*	56%
COC1=C(Nc2ccccc2)C(=O)c2ccccc2C1=O	-95%	?	13µM*	-19%	?	16µM*
COc1cccc(NC(=O)C(=O)NCCc2ccc(F)cc2)c1	20µM*	i	17%	26%	7%	-10%
COc1ccc(C2Nc3ccccc3C(=O)N2Cc2ccccc2)cc1COc1ccc([N+](=O)[O-])c(C)c1 (stereo not drawn)	-17%	.	.	.	.	0%
CC(O)(c1ccc(F)c(F)c1)c1nc(/C=C/c2ccccc2)cs1 (stereo not drawn)	-55%	?	-24%	-11%	-27%	?

Compound activity (PubChem)
